Screening data as filed in PubChem.
p53 reactivation: mutant p53 re-activation in reporter cells. H1299 p53-A138V BP100-luciferase reporter, luminescence, 24 h. Potency, µM (titrated, usually from 92.2 µM), for the others: at the top dose activity change, positive = activation, actives largely listed as activators. actives 0.063% (n = 320,000). AID 504706; note: potency is the fitted concentration of half-maximal effect; % of control where 0% means no effect; nearly all actives have a fitted effect of over 45% in size
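p53-null H1299 cells stably carrying temperature-sensitive p53-A138V and a BP100-luciferase reporter were pinned with compounds (4-point, 1:5 series) and held 24 hrs at 37 deg C. Luminescence was read 10 min after detection reagent.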
ELG1 DNA repair: ELG1-dependent DNA repair inhibition | actives 2.3% (n = 330,000) | Potency, µM (titrated, usually from 46.1 µM), inactives show top-dose activity change, negative = inhibition, usual class: inhibitors | HEK293T ELG1-luciferase reporter, luminescence, 16 h; DNA damage induced by 5-fluorouridine; note: potency is the fitted concentration of half-maximal effect; % is set by controls: 0 for no effect and ±100 for the full control effect; nearly all actives have a fitted effect of over 55% in size
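HEK293T cells expressing luciferase-tagged ELG1 (2,000/well) received 5-Fluorouridine plus compound or DMSO for 16 hr at 37 °C. Luciferase was read by ONE-Glo luminescence after 30 min at room temperature.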
BRCA1 expr act: BRCA1 expression activation; MCF7-BRCA1-FFLuc reporter, luminescence, 48 h; response scale: scaled: vehicle 0%, 10 µM genistein 100%; Potency, µM (titrated, usually from 46.1 µM), inactives show top-dose activation, actives largely listed as activators; actives 1.1% (n = 380,000); note: potency is the fitted concentration of half-maximal effect; nearly all actives have a fitted effect of over 80% in size
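Compounds are tested at multiple concentrations on MCF7 BRCA1-luciferase reporter cells seeded at 2000 per well; after 48 h, a single luminescence end-point is taken and curves fitted to the normalized data.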
Gal4-VP16 FLuc: counter-screen for ROR gamma inhibitors: Gal4-VP16 reporter; Drosophila S2 Gal4-VP16 UAS-luciferase, luminescence, 20 h; Potency, µM (titrated, usually from 53.6 µM), inactives show at the top dose activity, negative = inhibition, most hits filed as inhibitors; AID 2546; actives 3.5% (n = 310,000);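 note: Gal4-VP16 expression switched on by copper sulfate through the metallothionein promoter; potency is the fitted concentration of half-maximal effect; % is set by controls: 0 for no effect and ±100 for the full control effect; nearly all actives have a fitted effect of over 50% in size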
Giardia killer: kills Giardia lamblia. Giardia lamblia trophozoite viability. actives 0.15% (n = 340,000). activity change, % at 7.66 µM, hits read low; in the data active = activity change below about -80%; inconclusive = between about -30% and that limit;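 note: parasites exposed to compound for two days anaerobically before the ATP read; % is set by controls: 0 for no effect and ±100 for the full control effect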
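Killing of trophozoites was scored by loss of ATP luminescence after a 48 hrs anaerobic exposure to compounds at 37 deg C, using 100 cells per well.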
RORg inh: inhibitors of mouse ROR gamma transcriptional activity; P51450; actives 5.4% (n = 310,000); Drosophila S2 Gal4-RORgamma UAS-luciferase reporter, 20 h; Potency, µM (titrated, usually from 53.6 µM), for inactives: top-dose activity change, negative = inhibition, most hits filed as inhibitors; note: potency is the fitted concentration of half-maximal effect; % is set by controls: 0 for no effect and ±100 for the full control effect; nearly all actives have a fitted effect of over 60% in size
Target sequence (P51450 whole entry, looked up, the tested form may be a part): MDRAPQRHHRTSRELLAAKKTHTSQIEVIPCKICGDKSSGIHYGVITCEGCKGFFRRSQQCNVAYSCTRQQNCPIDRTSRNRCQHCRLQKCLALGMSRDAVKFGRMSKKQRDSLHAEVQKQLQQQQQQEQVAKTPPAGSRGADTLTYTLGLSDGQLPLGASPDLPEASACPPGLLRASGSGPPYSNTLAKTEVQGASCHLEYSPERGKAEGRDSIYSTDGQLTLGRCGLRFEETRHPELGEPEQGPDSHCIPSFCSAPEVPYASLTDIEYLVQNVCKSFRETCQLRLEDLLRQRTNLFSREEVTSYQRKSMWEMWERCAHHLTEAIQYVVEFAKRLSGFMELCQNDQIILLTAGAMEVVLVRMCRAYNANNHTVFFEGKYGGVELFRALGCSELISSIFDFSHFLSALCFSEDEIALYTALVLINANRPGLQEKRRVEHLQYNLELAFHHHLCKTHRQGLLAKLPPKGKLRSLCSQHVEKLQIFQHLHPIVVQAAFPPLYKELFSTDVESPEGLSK
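Drosophila Schneider cells stably carrying a metallothionein-driven Gal4 DBD–ROR gamma fusion and a UAS-Photinus luciferase reporter were exposed to compound for 1 hr, then induced with copper sulfate (700 uM final) for 20 hr at ambient temperature before luminescence reading.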
Starred values were filed as active, the others as inactive; ? = inconclusive; . = no result given; [ ] = another dose, or the depositor's remark. The list is not random: actives were taken first. Their share in the collection is about 7.6%. Unless noted, calls come from the whole dose curve; as a rule, active = well fitted curve in the direction sought with a large enough effect; inconclusive = small, poorly fitted or top-dose-only effect, or another doubt; inactive = no such curve, though single readings can be large; an effect the other way counts as inactive or inconclusive.

SMILES | p53 reactivation | ELG1 DNA repair | BRCA1 expr act | Gal4-VP16 FLuc | Giardia killer | RORg inh
Cc1ccccc1NC(=O)Cn1nnc(C(=O)NCCc2ccccc2)c1N | . | . | 22.5% | . | . | .
C=C(C)COc1ccc(-c2[nH]ncc2-c2ccccc2OC)c(O)c1 | -4.1% | ? | -60.6% | 12.6µM* | 0.9 | 8.91µM*
COc1ccc2nc(-c3ccccn3)[nH]c2c1 | . | ? | ? | . | -4.7 | .
CN(Cc1ccccc1)C(=O)c1[nH]cnc1C(=O)NCCCCCNC(=O)OC(C)(C)C | -10.3% | -21.0% | -10.1% | . | 8.8 | .
CCOC(=O)C1=C(O)/C(=C/c2ccccn2)SC1=Nc1ccc(Cl)cc1 | -10.4% | 20.6µM* | -29.4% | -28.1% | 10.8 | -25.4%
Cc1ccc(NC(=O)CSc2nnc(/N=C/N(C)C)s2)cc1 | -1.1% | -8.7% | -39.4% | -20.8% | -9.0 | 17.8µM*
Cn1cnnc1Sc1ccc(C(F)(F)F)cc1[N+](=O)[O-] | 22.4% | 8.2µM* | 9.1% | -8.2% | -14.8 | -32.8%
CCN(CC)S(=O)(=O)c1cccc(C(=O)NC2CCCCC2)c1 | 18.2% | ? | 37.9% | 6.4% | -1.4 | ?
COc1cccc(C(=O)NCC(c2ccc3c(c2)OCO3)N2CCN(c3ccc(F)cc3)CC2)c1 (configuration not stated) | 1.3% | ? | -57.6% | . | 8.4 | .
C1=C(c2ccc(-c3ccccc3)cc2)Nc2ncnn2C1c1ccco1 (configuration not stated) | ? | ? | -20.9% | ? | 7.8 | 11.2µM*
Cc1cc(=O)n2cccc(O)c2n1 | 3.2% | ? | 15.3% | 1.78µM* | -4.8 | 0.891µM*
CC1(C)C(=O)Nc2ccccc2N1C(=O)COC(=O)CNS(=O)(=O)c1ccc(F)c(F)c1F | 2.0% | 1.6% | 4.1% | . | -25.2 | .
CC(Oc1ccc(Cl)cc1Cl)c1nc(-c2ccccn2)no1 (configuration not stated) | 17.7% | ? | 11.2µM* | 23.7% | 0.7 | 8.4%
CCN1/C(=C/c2ccc3ccccc3[n+]2CC)C=Cc2ccccc21 | -1.7% | ? | -98.9% | 2.82µM* | -14.4 | 8.91µM*
COc1cc2cc(CN(Cc3cccs3)C(=S)Nc3ccc(C)cc3)c(=O)[nH]c2cc1OC | -3.4% | 5.17µM* | -41.9% | ? | 10.5 | -1.0%
Nc1ccc2nc(-c3ccc(N)c(Cl)c3)[nH]c2c1 | ? | 4.1% | 4.47µM* | ? | -26.7 | -37.8%
Cc1ccc(-c2cc3c(nn2)-c2ccccc2C3=O)cc1 | -10.4% | ? | -88.0% | 2µM* | -96.7* | 1.12µM*
Cn1c(SCC(=O)Nc2ccc(F)cc2F)nnc1-c1cccnc1 | 2.4% | -1.9% | -0.8% | -6.4% | 7.4 | -31.8%
O=C1CCc2cc(-c3csc(-c4ccc(O)cc4)n3)ccc2N1 | . | . | 3.7% | . | . | .
O=C(Nc1ccc2nc3ccccc3nc2c1)c1ccc(Br)cc1 | 3.4% | ? | ? | 3.0% | 22.2 | 29.7%
COc1ccc(N2CCN(C(=O)CCCSc3nc4ccccc4[nH]3)CC2)cc1 | -0.6% | 23.1µM* | -8.3% | -14.5% | 1.7 | 1.7%
O=[N+]([O-])c1ccc(N/N=C/c2cn(Cc3ccc(F)cc3)c3ccccc23)nc1 | 0.9% | -5.2% | -38.9% | 6.31µM* | 9.9 | ?
CN(Cc1cnn(-c2ccccc2)c1)C(=O)c1cccc(S(=O)(=O)N(C)c2ccccc2)c1 | . | . | -23.3% | . | . | .
CCOCCCNC(=O)CN(Cc1ccc(Cl)cc1)S(C)(=O)=O | -2.5% | -0.9% | -0.9% | 3.2% | -18.4 | 6.6%
Cn1nnc(NC(=S)NC(=O)c2ccc3ccccc3c2)n1 | . | . | 5.0% | . | . | .
SMILES | p53 reactivation | ELG1 DNA repair | BRCA1 expr act | Gal4-VP16 FLuc | Giardia killer | RORg inh
Oc1ccccc1/C=N/NC(=S)NC1CC2CC1C1C=CCC21 (configuration not stated) | ? | ? | -51.2% | 11.2µM* | -3.5 | 8.91µM*
O=[N+]([O-])c1cccc(/C=N/Nc2ccccn2)c1 | 0.8% | ? | 28.1% | ? | -14.9 | ?
CCCN1CCN(CCCNC(=O)C2CCCN(c3nnc(-n4cccc4)s3)C2)CC1 (configuration not stated) | -9.2% | 1.0% | 8.3% | -0.9% | 0.9 | -14.9%
Clc1ccccc1-c1nc2ccccc2c2nc3ccccc3n12 | -18.3% | ? | -24.2% | 20µM* | -5.0 | -40.8%
O=C(/C=C/c1ccccc1)c1ccc2c3c(cccc13)CC2 | ? | ? | -8.9% | 15.8µM* | -1.3 | 12.6µM*
S=C(NCCc1ccccc1)N/N=C/c1ccc(Cl)cc1 | 5.1% | 2.7% | -55.1% | ? | 40.1 | ?
N#Cc1ccc(S(=O)(=O)N2CCCCC2c2cc(C(=O)Nc3cccc4c3CCCC4)no2)cc1 (configuration not stated) | . | . | -11.8% | . | . | .
COC(=O)Cn1c(=O)n(CCc2ccccc2)c(=O)c2c3c(sc21)CCCC3 | 0.0% | -26.6% | -27.3% | -4.2% | 12.7 | -4.3%
COC(=O)[C@H](Cc1ccccc1)NC(=O)[C@@H](N)CC(=O)OCc1ccccc1 | -3.4% | 7.9% | 28.6% | . | -17.7 | .
CSc1nsc(SCC(=O)Nc2ccc(C(C)=O)cc2)n1 | ? | ? | 74.5% | 16.9% | 6.5 | 0.0%
O=C(/C=C/c1ccco1)NC(=S)Nc1ccc(O)c(-c2nc3ccccc3s2)c1 | 13.5% | ? | -53.1% | 2µM* | -3.4 | 2µM*
CC1=C(C(=O)OCc2ccc3c(c2)OCO3)C(c2ccc(O)c([N+](=O)[O-])c2)NC(=O)N1 (configuration not stated) | -4.8% | 9.2µM* | 25.8% | 4.3% | 1.4 | 4.0%
O=c1cc[nH]c2cc(C(F)(F)F)ccc12 | -2.1% | ? | 7.5% | -9.7% | 4.2 | -1.0%
CCOC(=O)c1c(OCC)[nH]c2c1cc(O)c1ccccc12 | 19.1% | 20.6µM* | -42.7% | ? | 6.4 | ?
CCCCCCCCC(=O)N/N=C(\C)c1ccc(O)cc1O | 8.9% | ? | -57.9% | ? | -7.0 | 3.55µM*
Cc1cc(C)cc(Nc2nc(-c3ccc(S(=O)(=O)N4CCCC4)cc3)cs2)c1 | 2.9% | 23.1µM* | -46.2% | 3.1% | -2.8 | 15.6%[10 µM]
